# Assay results taken from PubChem BioAssay AID1053143 (Broad Institute, 2014).
# About 120 (3.5%) of roughly 3,400 compounds were called active. The list is a sample of the results. Potency and affinity values are given separately. A number with no mark means an inactive call. How the calls were made is not given here.
# Experiment: viability loss in HepG2 hepatoma cells – cell-based, ATP luminescence, cherry-pick, activator set 2, cytotoxicity control, dose response (AID 1053143)
# Settings: CellTiter-Glo ATP luminescence, 72 h; series mostly up to 26 µM; activity change, negative = cytotoxicity: at the top concentration
row,SMILES,"activity change, negative = cytotoxicity"
1,CCCCN1CCc2c([nH]c3ccc(C)cc23)C1=O,-7.17%
2,O=C1CCC(c2ccccc2)c2ccccc21 (configuration not stated),-5.58%
3,O=C(Nc1ccc2ccccc2c1)c1ccc(Cl)cc1Cl,-13%
4,Cn1ccc(NC(=O)c2ccc(Cl)cc2Cl)n1,9.45%
5,O=C(NCCO)c1ccc2c3n(nc2c1)-c1ccc(Cl)cc1CO3,-13.4%
6,CN(C)CCN1C(=O)C(=O)/C(=C(/O)c2ccc3c(c2)OCCO3)C1c1ccccn1 (configuration not stated),-7.51%
7,COc1cccc(/C=C/C(=O)NNC(=O)c2ccccc2)c1OC,-12.3%
8,CSc1nc(Cl)cc(Nc2ccc(O)cc2)n1,-0.166%
9,Cc1cccc(NC(=O)c2c(O)c3ccccc3[nH]c2=O)c1,-15.7%
10,Cc1cccc(C(=O)OCC(=O)c2c(C)[nH]c3ccccc23)c1O,0.746%
11,Nn1c(SCc2c(F)cccc2F)nnc1-c1ccccn1,-0.861%
12,O=C(Nc1ccc(NC(=O)c2cccs2)cc1Cl)c1ccco1,12.9%
13,CCC(=O)Nc1ccc(NC(=O)c2ccco2)c(OC)c1,67.7%
14,Cc1cccc(NC(=O)c2ccccn2)c1C,5.79%
15,CC1(O)C(c2ccccc2)=Nc2ccccc21 (configuration not stated),-24.2%
16,O=C(c1cc(COc2c(F)cccc2F)on1)N1C[C@H]2CC[C@H]1C2,-1.5%
17,Cc1ccc(-n2nc3ccc(N)cc3n2)cc1C,-0.701%
18,CC(C)c1ccc(-n2nc3ccc(N)cc3n2)cc1,-17.6%
19,CC(=O)c1ccc2c(c1)Cc1cc(C(C)=O)ccc1-2,-12.1%
20,CC1CCc2sc(C(=O)NC3CCCCC3)cc2C1 (configuration not stated),-10.7%
21,Clc1nc2ccccc2cc1/C=N/Nc1nc2ccccc2[nH]1,-7.1%
22,C(=N\Nc1nc2ccccc2[nH]1)/c1cccs1,1.51%
23,C(=C\c1ccccc1)/C=N/Nc1nc2ccccc2[nH]1,-9.79%
24,Fc1ccccc1-c1ccc(/C=N/Nc2nc3ccccc3[nH]2)o1,-16.3%
25,Cc1ccc(/C=N/Nc2nc3ccccc3[nH]2)s1,-17.2%
26,C(=N\Nc1nc2ccccc2[nH]1)/c1ccc2c(c1)OCCO2,-13.2% [at 12 µM]

row,SMILES,"activity change, negative = cytotoxicity"
1,Cc1ccsc1/C=N/Nc1nc2ccccc2[nH]1,-6.65%
2,C=CCn1cc(/C=N/Nc2nc3ccccc3[nH]2)c2ccccc21,-43.7%
3,O=C(COC(=O)CC1CCCC1)Nc1cc2c(cc1Cl)C(=O)c1ccccc1C2=O,-25.4%
4,O=C(O)CC1=C(Nc2ccccc2)C(=O)N(c2ccccc2)C1c1ccc(Br)cc1 (configuration not stated),21.9%
5,COC(=O)C(C)N1C(=O)S/C(=C/c2cc(C)n(-c3ccccn3)c2C)C1=O (configuration not stated),-4.21%
6,Cc1cccc(-n2ncc3c(NCCCO)ncnc32)c1,4.41%
7,O=C(CCNC(=O)c1ccc(Br)cc1)Nc1ccc(S(=O)(=O)N2CCOCC2)cc1,-8.39%
8,C=CCc1c(C)nc2cc(-c3ccccc3)[nH]n2c1=O,-7.02%
9,Cc1ccc2oc(C(=O)N(C)Cc3ccon3)c(C)c2c1,-6.74%
10,C(/C=C/c1ccccn1)=C\c1ccccc1,-22.6%
11,COc1ccc2cc3cc(C(=O)N4CCCC(C)C4)oc3nc2c1 (configuration not stated),-14%
12,Cn1c(NC(=O)c2ccccc2F)c(-c2cccs2)c(=O)c2ccccc21,-4.75%
13,COc1ccc(N=NC2=C(O)CC(C)(C)CC2=O)cc1,-13.4%
14,CC(=O)Nc1cccc(-n2nnc(SCC(=O)c3ccccc3)n2)c1,-12.8%
15,CCC(=O)Nc1ccc2nn(-c3ccc(F)cc3)nc2c1,-11.6%
16,Cc1cc2nn(-c3ccccc3)nc2cc1NC(=O)c1cccs1,-10.6%
17,CCC(=O)Nc1cc(C(=O)OCC(=O)c2ccccc2Cl)ccc1C,-11.1%
18,CCCC(=O)Nc1ccc2oc(-c3cccnc3)nc2c1,-9.19%
19,Cc1ccc(NC(=O)Nc2cccc(C)n2)cc1,-7.97% [at 6 µM]
20,CC(=O)Nc1cccc(NC(=O)CCCC(=O)O)c1,-2.64%
21,O=C(CC(=O)c1ccccc1)Nc1ccccc1,0.16%
22,O=C(Nc1cc(F)c(Br)cc1F)c1ccc(Cl)cc1,4.77%
23,Cc1cnc(NC(=O)c2ccc3ncsc3c2)s1,-12.4%
24,NC(=O)Cc1c[nH]c2cccc(O)c12,-2.19%
25,CCn1c(O)c(C#N)c(C)cc1=O,20.8%
26,O=C(Nc1ccc(F)cc1F)c1csc(-c2cccs2)n1,-6.08%

row,SMILES,"activity change, negative = cytotoxicity"
1,c1csc(-c2nc(N3CCCCC3)no2)c1,-5.95%
2,Fc1cccc(CSc2ccc(-c3ccco3)nn2)c1,-3.59%
3,CC(SCc1ccccc1)C(=O)Nc1ccccc1 (configuration not stated),-19.4%
4,COc1cccc(/C=C/c2ccc3cccc(O)c3n2)c1OC,-17.3%
5,CCOC(=O)c1cc(OCC)c2c(ccc3ccccc32)n1,-16.6%
6,COc1c(OC(C)=O)ccc(/C=C/c2ccc3cccc(OC)c3n2)c1[N+](=O)[O-],-13.7%
7,COc1cccc(/C=C/c2ccccn2)c1O,2.62%
8,COc1ccc(-c2csc(NC(=O)CC(C)C)n2)cc1,-14.7%
9,COc1ccccc1N1CCN(/N=C\c2ccc(C)o2)CC1,27.8%
10,COc1ccc(CCNC2CC(=O)N(CCc3ccccc3)C2=O)cc1OC (configuration not stated),-2.2%
11,COc1ccc(Nc2nc(N)nc(CSc3nccn3C)n2)cc1,-1.36%
12,COc1ccc(NC(=O)Nc2cc(C)ccn2)cc1,3.17%
13,COc1ccc(Nc2ccc3ccccc3c2)cc1,0.933%
14,COc1ccc2cc(-c3cccnc3)ncc2c1,-8.05%
15,O=[N+]([O-])c1ccc(Nc2nccc(Cl)n2)cc1,-17.5% [at 12 µM]
16,Clc1nc(Nc2ccccc2)nc(Nc2ccccc2)n1,-9.79%
17,O=C(c1ccc(Cl)c([N+](=O)[O-])c1)N(Cc1ccc(Cl)cc1)C1CCS(=O)(=O)C1 (configuration not stated),-4.46%
18,Cn1nnc(NC(=O)C(c2ccccc2)c2ccccc2)n1,1.29%
19,O=C(CNC(=O)c1ccccc1)OCC(=O)N1N=C(c2ccc(Cl)cc2)CC1c1ccco1 (configuration not stated),0.766%
20,C#CCNC(=O)/C=C/c1ccc(OC)cc1,-15.5%
21,Cc1nc2ccc(NC(=O)c3ccc(Cl)s3)cc2s1,9.53%
22,C=CCOc1ccc2c(OC)c3ccoc3nc2c1OC,-3.4%
23,CCCC(=O)N(C)c1nnc(-c2ccc(OC)cc2)s1,-14.6%
24,COc1ccc(C)cc1NC(=O)C1CCCN1S(=O)(=O)c1ccccc1F (configuration not stated),-12.2%
25,Cn1cccc1C(=O)OCC(=O)c1cc2ccccc2o1,15.6%
26,COc1cc(Cl)ccc1OCc1cc(C(=O)N2C[C@@H]3CCC[C@H]2C3)no1,5.09% [at 12 µM]

row,SMILES,"activity change, negative = cytotoxicity"
1,O=C(/C=C/c1ccco1)Nc1nc(-c2ccccc2)cs1,-19.8%
2,Nc1cc(-c2ccc(Cl)cc2)nn1-c1ccccc1,-12.7%
3,Cc1occc1C(=O)O/N=C(\N)c1ccc(Cl)cc1,36.1%
4,O=C(Nc1nc(=O)c2ccccc2s1)c1ccccc1,-0.099%
5,O=C(Nc1nc2ccccc2s1)c1ccc(F)cc1,-23%
6,O=C(c1ccccc1)c1cnc(-c2ccc(Cl)cc2)s1,-21.5%
7,CCCC(=O)N/C(N)=N/c1nc2ccccc2o1,-11.3%
8,Cc1nc(Nc2ccccc2)sc1C(=O)c1ccccc1,5.72%
9,Nc1nc(Nc2ccccc2F)sc1C(=O)c1ccccc1,25.7%
10,Cc1ccc(Nc2ncccc2C(N)=O)cc1[N+](=O)[O-],-16.8%
11,CCOC(=O)c1ccc(N2Cc3ccccc3C2=NC(=O)c2ccncc2)cc1,0.403%
12,Cc1ccc(Nc2nc3ccccc3o2)cc1F,-28.7% [at 12 µM]
13,O=c1sc2ccccc2n1CCCOc1ccccc1,-13.9%
14,Cn1c(-c2ccc([N+](=O)[O-])cc2)nc2ccccc21,-8.29%
15,Cc1ccc(OCCn2cnc3ccccc3c2=O)c([N+](=O)[O-])c1,-2.42%
16,Fc1cccc(-c2ncc(-c3ccccc3)o2)c1,-8.72%
17,Cc1cc(NC(=O)c2ccccc2)sc1C,-41.8%
18,CCOC(=O)c1ccc2nc(NC(C)=O)sc2c1,8.97%
19,O=C(Nc1nc2ccc([N+](=O)[O-])cc2s1)c1ccco1,-10.7%
20,Cc1cc2sc(NC(=O)c3ccco3)nc2cc1Cl,-2.65%
21,O=C(Nc1cc(-c2ccccc2)cs1)c1ccco1,-12.4%
22,O=C(Nc1nc2c(ccc3ccccc32)s1)c1ccco1,-31.8%
23,CCOc1ccc(NC(=O)Cc2ccccc2)cc1,-19.9%
24,COC(=O)c1sc2nc3c(cc2c1N)CCCC3,-2.91%
25,CC(C)c1ccc(NC(=O)c2cccc(Br)c2)cc1,17.8%
26,COc1cc(/C=N/NC(=O)CNC(=O)c2ccccc2)ccc1OC(=O)c1cccs1,-19.2%

row,SMILES,"activity change, negative = cytotoxicity"
1,O=C(Nc1nc2ccc(Cl)cc2s1)C1CC1,-16%
2,CCC1CCCCN1S(=O)(=O)c1ccc(NC(=O)C2CC(=O)N(C(C)(C)C)C2)cc1 (configuration not stated),-2.85%
3,O=c1[nH]c2ccccc2nc1CCc1ccccc1,-9.94%
4,COc1cc(OC)cc(C(=O)NCC(=O)Nc2ccc(C)c(Cl)c2)c1,0.049%
5,Cc1cc(N2CCCCC2)nc2ccc(NC(=O)CCC(=O)NCCC(C)C)cc12,-18.6%
6,CCn1ccc(C(=O)Nc2ccc(Cl)cn2)n1,-0.072%
7,c1ccc2c(c1)Cc1cc3ccccc3nc1-2,-11.6%
8,O=C1c2ccccc2-c2nc3ccccc3cc21,-16.9%
9,CC(C)Sc1ccc(C(=O)Nc2ccc(F)cc2F)cn1,-2.75%
10,CCC(C)Sc1ccc(-c2nc3ccc(Cl)cn3c2NCc2ccccc2)cc1 (configuration not stated),-18.8%
11,CN(Cc1ccsc1)C(=O)CCc1nnc(CCCc2ccccc2)o1,-9.96%
12,O=C(Nc1ccccn1)C(=O)Nc1ccccn1,-5.28%
13,Cc1n[nH]c(=O)nc1N/N=C/c1ccco1,13.9%
14,Cc1nc(-c2ccc(NC(=O)c3ccccc3Br)cc2)cs1,-4.14%
15,Cc1nc(-c2ccc(NC(=O)CC(C)C)cc2)cs1,-11.5%
16,O=C(NC(=O)c1ccccc1)Nc1ccccc1O,-14.8%
17,O=C(Nc1ccccc1N1CCN(c2ccccc2)CC1)c1ccccc1,-2.97%
18,CCCNC(=O)Nc1cccc(C(=O)OC)c1,-14.5%
19,Nc1ccc2nc(-c3ccccc3)cnc2c1,-14.5%
20,c1ccc(-c2cnnc(-c3ccccn3)n2)cc1,-3.23%
21,O=C(Nc1nccs1)c1cc2c(s1)-c1ccccc1OC2,-3.47%
22,Cc1cc(O)c(NC(=O)c2cccc([N+](=O)[O-])c2)cc1C,1.55%
23,COc1ccc(CCN2C(=NC(C)=O)SC3CS(=O)(=O)CC32)cc1OC (configuration not stated),1.28%
